Results taken from PubChem BioAssay (NCI).
About 83,000 compounds went through this panel and 20% of them were active in at least one assay; those are over-represented in the sample as a whole.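 The endpoint reported here, percent growth, reads 100 for growth as untreated, 0 for no net growth and -100 for all cells dead.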 Unmarked numbers belong to inactive results. Activity calls are given as the source filed them. Rule for the calls: active = growth percent below 10; inactive = the rest.

What was measured:
Assay in all cases: NCI-60 one-dose screen, 48 h (100 = growth as untreated, 0 = no growth, -100 = all killed)
Conditions in all cases: 10 µM
[1] = test system: DU-145 prostate
[2] = test system: K-562 leukemia
[3] = test system: MALME-3M melanoma
[4] = test system: MDA-MB-231 breast
[5] = test system: RXF 393 renal
[6] = test system: SF-268 CNS
[7] = test system: SF-295 CNS
[8] = test system: SF-539 CNS
[9] = test system: UACC-257 melanoma
[10] = test system: M14 melanoma
[11] = test system: HCT-15 colon
[12] = test system: HT29 colon
[13] = test system: SNB-75 CNS
[14] = test system: SNB-19 CNS
[15] = test system: U251 CNS
[16] = test system: PC-3 prostate
[17] = test system: SK-MEL-5 melanoma
[18] = test system: LOX IMVI melanoma
[19] = test system: SK-MEL-28 melanoma
[20] = test system: UACC-62 melanoma

Compound | growth [1] | growth [2] | growth [3] | growth [4] | growth [5] | growth [6] | growth [7] | growth [8] | growth [9] | growth [10] | growth [11] | growth [12] | growth [13] | growth [14] | growth [15] | growth [16] | growth [17] | growth [18] | growth [19] | growth [20]
COc1cccc2c1C(=O)c1c(O)c3c(c(O)c1C2=O)C[C@@](O)(C(=O)COC(=O)c1cccnc1)C[C@@H]3OC1CC(N)C(O)C(C)O1 (some centres not stated) | 7.78% (active) | 1.5% (active) | -66.7% (active) | -18.6% (active) | -64.5% (active) | -30% (active) | -56.8% (active) | -36.4% (active) | -54.7% (active) | -43.4% (active) | 32.9% | -29.5% (active) | -75% (active) | 5.16% (active) | -14.4% (active) | -41.8% (active) | -49.1% (active) | 0.723% (active) | -13.8% (active) | 
Nc1ncc(-c2ccc(C(F)(F)F)cc2)c(NC2CCCCCC2)n1 | 64.2% | 16.2% | -21.4% (active) | 65.1% | 50.3% | 56.1% | -20.9% (active) | 65.2% | -13.5% (active) | 27.8% | 73.7% | 31.5% | 57.8% | 49.9% | 22.5% | 12% | 3.53% (active) |  | 33.7% | 0.46% (active)
Cc1nc(N)sc1Sc1nc2ccc(Cl)cc2c(=O)n1-c1ccc(Oc2ccccc2)cc1 | 92.5% | 74.4% | 95.1% | 89.3% | 86.4% | 107% | 67.8% | 93.4% | 75.7% | 76.6% | 55.4% | 55.9% | 96% | 69.4% | 77.2% | 48.9% | 76.1% |  | 95.1% | 63.9%
CC1=CC2OC34COC3CC(OC(=O)C(F)(F)F)C4(C)C2(C)CC1 (configuration not stated) | 108% | 120% | 109% | 101% | 93.9% | 103% | 100% | 98.4% | 103% | 96% | 97.4% | 104% | 86% | 94.5% | 101% | 100% | 97.4% |  | 101% | 101%
CCNC1(NC#N)CCCCC1 | 123% | 115% | 113% | 107% | 108% | 112% | 97.7% | 105% | 85.1% | 99% | 98.8% | 123% | 91.2% | 110% | 98.9% | 95% | 96.8% | 104% | 103% | 
CCCCCCCCCCCCc1ccc(C(=O)/C=C/C(=O)O)cc1 | 89.8% | -5.52% (active) | 69.1% | 29.4% | 80.8% | 100% | 80.2% | 76.5% | 96.1% | 62.1% | -19.4% (active) | 27.8% | 74.5% | 94.4% | 80.1% | 82.9% |  | -62.4% (active) | 26.4% | -16.8% (active)
CC(=O)OCC(COC(C)=O)(COC(C)=O)COC(C)=O | 103% | 95.4% | 94.6% | 105% | 104% | 94.7% | 103% | 111% | 103% | 108% | 102% | 102% | 105% | 104% | 103% | 102% | 93% | 98.1% | 121% | 
COC(=O)[C@]12CC[C@@H](C)[C@H](C)[C@@H]1C1=CC[C@@H]3[C@@]4(C)CC(=O)[C@H](O)[C@@]5(C)COC(=C45)C[C@@]3(C)[C@]1(C)CC2 | -85.7% (active) | -24.9% (active) | -75.7% (active) | -72.5% (active) | -87.6% (active) | -67.2% (active) | -77.8% (active) | -52.1% (active) | -75.1% (active) | -66.3% (active) | -69.7% (active) | -61.2% (active) | -32.6% (active) | -54.1% (active) | -88.7% (active) | -32.3% (active) | -97.2% (active) | -80.7% (active) | -41.8% (active) | 
